Source: PubChem BioAssay (National Center for Advancing Translational Sciences (NCATS))
Most compounds without a hit are left out; they make up all but 7.3% or so of the library.
HEK cytotox: HEK 293 cell cytotoxicity | HEK 293 viability, ATP luminescence (CellTiter-Glo), 48-72 h | Potency, µM (top dose mostly 115 µM), for the others: top-dose activity change, negative = cytotoxicity, most hits filed as inhibitors | hit rate 6.6% among 94,000; note: potency is the fitted concentration of half-maximal effect; nearly all actives have a fitted effect of over 60% in size
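CellTiter-Glo luminescence (cellular ATP) was read after 48 or 72 hr of compound exposure at 37 degree Celsius. Cells were HEK 293 plated at 250 cells/well.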
Luciferase inh: inhibitors of firefly (Photinus pyralis) luciferase; Potency, µM (top dose mostly 115 µM), usual class: inhibitors; AID 1347043; purified P. pyralis luciferase, luminescence, biochemical; hit rate 2.5% among 76,000; note: potency is the fitted concentration of half-maximal effect; nearly all actives have a fitted effect of over 65% in size
Target sequence (P08659 whole entry, looked up): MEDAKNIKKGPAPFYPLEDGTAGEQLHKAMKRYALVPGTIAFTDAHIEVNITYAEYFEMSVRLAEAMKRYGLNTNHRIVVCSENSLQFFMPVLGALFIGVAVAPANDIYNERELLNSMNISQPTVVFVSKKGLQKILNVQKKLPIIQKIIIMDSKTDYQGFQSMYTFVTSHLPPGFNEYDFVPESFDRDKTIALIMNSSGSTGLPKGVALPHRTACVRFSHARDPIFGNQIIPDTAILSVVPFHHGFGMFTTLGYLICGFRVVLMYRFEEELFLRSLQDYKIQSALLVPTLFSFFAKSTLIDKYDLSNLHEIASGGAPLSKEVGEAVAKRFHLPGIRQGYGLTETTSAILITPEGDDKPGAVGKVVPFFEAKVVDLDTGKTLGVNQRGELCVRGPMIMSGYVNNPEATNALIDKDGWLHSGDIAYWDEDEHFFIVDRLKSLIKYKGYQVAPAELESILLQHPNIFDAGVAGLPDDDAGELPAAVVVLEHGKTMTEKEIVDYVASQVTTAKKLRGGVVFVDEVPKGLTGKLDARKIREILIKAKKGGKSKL
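Luminescence read by CCD imaging after purified firefly luciferase (10nM final) was added to substrate buffer holding 10uM D-luciferin and 10uM ATP, pH 7.5, pre-dosed with compound.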
IP6K1 inhibitor: IP6K1 kinase inhibition; hit rate 0.81% among 140,000; AID 1645851; activity change, % (series mostly up to about 58 µM); IP6K1 kinase, ADP-Glo luminescence, 2 h; active compounds read low; Q92551; in the data active = activity change below about -25%
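ADP-Glo luminescence measures ADP made by human IP6K1 during a 2 h RT reaction with ATP/IP6 (mix at 1.3 mM/130 uM); top library doses 57.5 and 19.1 uM final.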
3T3 cytotox: cytotoxic compounds in NIH 3T3 cells. NIH 3T3 viability, CellTiter-Glo ATP luminescence, 48-72 h. Potency, µM (highest dose often 96.7 µM), for the others: at the top dose activity change, negative = cytotoxicity, actives largely listed as inhibitors. hit rate 4.3% among 94,000. AID 1345082; note: potency is the fitted concentration of half-maximal effect; nearly all actives have a fitted effect of over 55% in size
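NIH 3T3 cells at 400 cells/well received 23 nL of compound by pintool and were incubated 48 or 72 h at 37 °C. Viability was read as ATP-coupled CellTiter-Glo luminescence.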
SNCA expr inhib: reduces expression of the alpha-synuclein gene. HEK-293 SNCA-luciferase knock-in, luminescence, 24 h. Potency, µM (titrated, usually from 57.2 µM), inactives show at the top dose activity change, negative = inhibition, actives largely listed as inhibitors. hit rate 0.17% among 140,000;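 note: potency is the fitted concentration of half-maximal effect; plate controls were DMSO cells for no effect and cell-free wells for full effect; nearly all actives have a fitted effect of over 45% in size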
HEK293 viab: reduces viability of HEK-293 SNCA reporter cells; HEK-293-SNCA-luc viability, GF-AFC fluorescence, 24 h; hit rate 0.12% among 150,000; Potency, µM (series often up to 57.1 µM), without a hit: at the top dose activity change, negative = cytotoxicity, most hits filed as cytotoxic;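 note: potency is the fitted concentration of half-maximal effect; 0% = DMSO-treated cells and -100% = medium-only wells without cells; nearly all actives have a fitted effect of over 30% in size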
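Cytotoxicity counterscreen: after 24 h compound treatment of genome-edited SNCA-luciferase HEK-293 cells, live-cell protease substrate GF-AFC read by fluorescence after 30 min; activity scaled between DMSO (0%) and medium-only (-100%), curves Hill-fitted.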
The depositor's hits bear a star; i = inactive; ? = inconclusive; nt = no result given; [ ] = remark or other dose. Unless noted, calls come from the whole dose curve; as a rule, active = well fitted curve in the direction sought with a large enough effect; inconclusive = small, poorly fitted or top-dose-only effect, or another doubt; inactive = no such curve, though single readings can be large; an effect the other way counts as inactive or inconclusive. Unless noted, % is set by controls: 0 for no effect and ±100 for the full control effect.

SMILES	HEK cytotox	Luciferase inh	IP6K1 inhibitor	3T3 cytotox	SNCA expr inhib	HEK293 viab
CCCCCNC(=O)C1CCCN1Cc1cccc(-c2ccc(C)c(Cl)c2)c1 (centres undefined)	45µM*	nt	3	?	nt	nt
CCn1c(-c2nonc2N)nc2c(C#CCO)ncc(OCCCN)c21	nt	nt	-15	nt	nt	?
O=C(O)c1ccc2c(c1)n(Cc1ccc(F)cc1)c(=O)c1ccnn12	-19%	i	-4	?	33%	13%
O=C(NCCN1CCCC1)c1ccc(-c2ccc(N3CCSCC3)nc2)cc1	?	14µM*	-7	?	25%	-14%
COc1cc(OC)cc(C(=O)N2CCC(c3n[nH]c(=O)n3Cc3ccc(F)cc3)CC2)c1	1%	i	-9	18µM*	-12%	0%
O[C@@H]1C[C@@H](c2nc(-c3ccc4c(c3)OCO4)no2)N(CCCc2ccccc2)C1	?	35µM*	14	?	55%[87.6 µM]	-20%[87.6 µM]
COc1ncccc1Nc1cnc2ccc(-c3ccc(F)cc3)nn12	?	i	-9	?	-22%[87.6 µM]	-12%[87.6 µM]
N#Cc1ccc(CN2C[C@@H](COCC(N)=O)[C@H](c3ccncc3)C2)cc1	89µM*	i	-8	-15%	3%	3%
COc1ccc(-c2cc(C[C@@H]3CC[C@H](O)[C@@H](CNCc4cccc(Cl)c4)O3)no2)cc1	28µM*	50µM*	-1	?	5%	-4%
Cc1ccccc1CNC(=O)C1CCN(C(=O)c2ncn3c2COC(c2ccccc2)C3)CC1 (centres undefined)	-4%	16µM*	-1	-7%	50%	-1%
O=C(NC1CCN(Cc2ccc(-c3ccsc3)cc2)C1)c1ccc(C(F)(F)F)cc1 (centres undefined)	-30%	nt	-7	-29%	12%	-19%
O=C(c1cn[nH]c1-c1ccc(F)cc1)N1CC2CC(C1)[C@H]1CCCC(=O)N1C2 (some centres undefined)	3%	i	22	i	0%	-1%
CN1C(=O)Cc2cc(S(=O)(=O)CCC(=O)Nc3ccc(Cl)cc3)ccc21	nt	nt	-4	nt	-6%	8%
CO[C@H]1C(=O)N(C(C)C)[C@H]1C1CCN(S(=O)(=O)c2ccc3c(c2)CCC3)CC1	?	nt	15	?	18%	14%
CNC(=O)CCn1ncc2cc(OCc3ccccc3-c3cc(F)ccc3C)ccc21	63µM*	?	-14	79µM*	?	-23%[87.6 µM]
O=C(NCCc1cccc(F)c1)C1CN(C2CCCCC2)C(=O)N1 (centres undefined)	-11%[172 µM]	nt	12	-12%[138 µM]	-4%[87.6 µM]	2%[12.5 µM]
CC(C)c1nccn1CCCNC(=O)c1ccc(N2CCC(CO)CC2)nc1	-7%	i	-1	-22%	6%	-4%
OC(c1cccc(C(F)(F)F)c1)c1nc(Nc2ccc(N3CCOCC3)cc2)n[nH]1 (centres undefined)	?	35µM*	-3	-16%[138 µM]	11%[87.6 µM]	-7%[87.6 µM]
Cn1cnc(CN2CCNc3cc(Nc4ccccc4)ncc3C2)c1	?	i	-21	?	33%[87.6 µM]	-12%[87.6 µM]
CN1c2cc(C(=O)Nc3ccc4c(c3)CCC4)ccc2C(=O)N2CCCCCC21 (centres undefined)	?	?	44	?	67%	-8%[12.5 µM]
Cc1cc(C)cc(-c2ccc(CN3CCCC3C(=O)NCC(F)(F)F)cc2)c1 (centres undefined)	?	nt	-8	?	?	?
COCCN1CCNc2cc(Nc3ccc(N4CCOCC4)cc3)ncc2C1	-27%[172 µM]	i	-17	?	20%[87.6 µM]	6%[87.6 µM]
Cc1nn(-c2ccccc2)c2c1C(C(C)C)N(C1CCN(C(=O)c3cccc(Cl)c3)CC1)C2=O (centres undefined)	18µM*	nt	2	?	nt	nt
O=C1CC2(CCN(C(=O)C3CCCN(C(=O)Nc4ccccc4)C3)CC2)Oc2ccccc2N1 (centres undefined)	32µM*	nt	-7	?	-29%	-11%
Cc1cccc(NC(=O)Cn2ccn3nc(-c4ccc(F)cc4)c(CO)c3c2=O)c1C	-27%	i	22	-20%	28%	-20%
SMILES	HEK cytotox	Luciferase inh	IP6K1 inhibitor	3T3 cytotox	SNCA expr inhib	HEK293 viab
Cc1nn(-c2ccccc2)c2c1C(C(C)C)N(C1CCN(C(=O)c3cccc(Cl)c3)C1)C2=O (centres undefined)	?	nt	2	?	nt	nt
CCOc1ccccc1NC(=O)Cn1c(N(C)Cc2ccccc2)nc(C)cc1=O	35µM*	i	25	?	-9%	5%
Cc1cccc(NC(=O)Nc2ccc(C)n(CC(=O)Nc3ccc(C)c(C)c3)c2=O)c1	28µM*	i	4	32µM*	10%	-27%
O=C(NCc1cccc(F)c1)c1ccc2nnc(C3CCOCC3)n2c1	i	nt	-12	-22%	nt	nt
NC[C@H]1O[C@H](Cc2cc(-c3cccc(O)c3)on2)CC[C@@H]1O	3%[172 µM]	56µM*	-13	i	29%[87.6 µM]	-3%[87.6 µM]
Cc1cccc(CC(=O)Nc2cccc(-c3nc4cccnc4s3)c2)c1	nt	nt	30	nt	141%	-12%
COc1ccccc1C(=O)NC1CCN(c2ccc3nnc(-c4ccccc4)n3n2)C1 (centres undefined)	?	nt	-1	?	nt	nt
COc1ccc(CN2CCC3(C2)C(=O)N(c2ccccc2)c2ccccc23)cc1 (centres undefined)	50µM*	nt	-4	?	?	-28%
CN1CCC2(Cc3ccccc3CN(C(=O)C3CCCC3)C2)C1 (centres undefined)	-21%	nt	-7	-26%	-3%	-7%
NCc1ccc(-c2cccc(O)c2)cc1	89µM*	nt	-13	89µM*	-1%[87.6 µM]	-16%[87.6 µM]
CCN1c2cc(C(=O)Nc3cc(F)cc(F)c3)ccc2C(=O)N2CCCCC21 (centres undefined)	35µM*	i	-4	28µM*	-15%	?
CC(C)(C)c1cnc(CSc2cnc(NC(=O)C3CCNCC3)s2)o1	nt	nt	nt	nt	1.5µM*	?
